The results in this text go back to PubChem BioAssay (NCATS).

Records with an inconclusive call do not appear. Active and inactive are the calls of the source. Calls come from the whole dose curve; as a rule, active = well fitted inhibition curve with a large enough effect; inconclusive = small, poorly fitted or top-dose-only effect, or effect the other way; inactive = flat fitted curve, though single readings scatter.
% is set by controls: 0 for no effect and ±100 for the full control effect.

Chain of ATP-dependent 6-phosphofructokinase (Trypanosoma brucei brucei) (O15648 whole entry, looked up): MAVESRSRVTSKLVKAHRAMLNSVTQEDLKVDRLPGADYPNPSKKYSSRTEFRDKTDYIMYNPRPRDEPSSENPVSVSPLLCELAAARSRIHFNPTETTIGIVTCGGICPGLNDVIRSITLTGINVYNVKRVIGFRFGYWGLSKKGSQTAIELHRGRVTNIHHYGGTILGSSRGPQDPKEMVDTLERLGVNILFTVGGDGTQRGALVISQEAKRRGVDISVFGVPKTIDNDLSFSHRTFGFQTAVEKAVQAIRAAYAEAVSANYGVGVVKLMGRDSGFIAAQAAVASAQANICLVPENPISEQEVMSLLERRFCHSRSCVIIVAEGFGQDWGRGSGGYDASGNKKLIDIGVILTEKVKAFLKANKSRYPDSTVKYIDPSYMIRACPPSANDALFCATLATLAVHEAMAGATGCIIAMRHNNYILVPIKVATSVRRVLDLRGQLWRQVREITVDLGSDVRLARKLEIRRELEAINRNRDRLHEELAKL

This experiment concerns the target ATP-dependent 6-phosphofructokinase (Trypanosoma brucei brucei) (UniProt O15648). The experiment in a line: qHTS Assay to Find Inhibitors of T. brucei phosphofructokinase: hit validation (AID 492961).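 Note: luminescence reports ADP formed as PFK phosphorylates fructose-6-phosphate with ATP.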 The settings on record: T. brucei PFK, ADP-Glo luminescence; series mostly up to 51.4 µM; activity change, negative = inhibition: at the top concentration. The gist of the method: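 ADP-Glo luminescence read-out of ADP formed by 1.25 nM PFK from 0.1 mM ATP and 0.5 mM F6P (TEA pH 8.0, 45 min, RT). Compounds titrated; activity normalized to no-enzyme and full-enzyme controls.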
Consider `O=C(O)CC/C=C\CC[C@@H]1[C@@H](N2CCCCC2)[C@@H](O)C[C@@H]1OCc1ccc(-c2ccccc2)cc1`, for which the “activity change, negative = inhibition” value was 0% (inactive).
Then `CN[C@@H]1[C@H](O[C@H]2[C@H](O[C@H]3[C@H](O)[C@@H](O)[C@H](N=C(N)N)[C@@H](O)[C@@H]3N=C(N)N)O[C@@H](C)[C@]2(O)C=O)O[C@@H](CO)[C@H](O)[C@H]1O`, with 3.26% (inactive); and `CCCCCCCCCCCCCCCCOCCOCCOCCOCCOCCOCCOCCOCCOCCOCCOCCOCCOCCOCCOCCOCCOCCOCCOCCOCCO`, with 6.99% (inactive).
As for `Nc1nc(=O)n([C@@H]2CS[C@H](CO)O2)cc1F`, the figure is 22.4% (inactive); as for `CC(C)(C)c1ccc2c(S(=O)(=O)O)c(C(C)(C)C)ccc2c1`, -1.71% (inactive).
Then `CC(C)O`, with 9.22% (inactive); and `O=C1[O][Bi][O]c2ccccc21`, with -13.6% (inactive).
As for `NCC(O)CC(=O)O` (stereo unspecified), the “activity change, negative = inhibition” value is -0.586% (inactive).
On to `O=C(O[C@H]1CN2CCC1CC2)N1CCc2ccccc2[C@@H]1c1ccccc1`, for which the “activity change, negative = inhibition” value was 1.35% (inactive).
In the case of `CC(CC=O)CCCC(C)(C)O` (stereo unspecified), the “activity change, negative = inhibition” value is -2% (inactive).
As for `CC1=CC(=C(c2ccc(N)cc2)c2ccc(N)cc2)C=CC1=N`, the figure is -3.57% (inactive); as for `NCCO/C=C/[C@H](N)C(=O)O`, 0.806% (inactive).
Then `Cc1nc(NS(=O)(=O)c2ccc(N)cc2)nc(C)c1Br`, with -1.41% (inactive).
Then `O=C1c2ccccc2C(=O)C1c1ccc(F)cc1`, with -0.422% (inactive); and `C=CCN1CCCC1CNC(=O)c1cc(S(N)(=O)=O)cc(OC)c1OC` (stereo unspecified), with 4.49% (inactive).
`CCc1ncnc2cc(OC)c(OC)cc12`: the “activity change, negative = inhibition” value was 6.35% (inactive).
Then `NC(=O)Oc1ccc(Cc2ccccc2)cc1`, with -25.3% (inactive); and `Cc1ccc(C(C)(C)c2ccc(C)cc2)cc1`, with 1.04% (inactive).
As for `CC(=O)[O][Al][O]C(C)=O`, the figure is 2.62% (inactive); as for `CCC(C(=O)NC(N)=O)c1ccccc1` (stereo unspecified), 4.38% (inactive).
As for `CCSc1ccc2c(c1)N(CCCN1CCN(C)CC1)c1ccccc1S2`, the figure is 2.95% [at 24.3 µM] (inactive).
As for `CC(CNC(=O)c1cccnc1)NC(=O)c1cccnc1` (stereo unspecified), the “activity change, negative = inhibition” value is -18.1% (inactive).
Then `Cc1ncc(COP(=O)(O)O)c(CN)c1O`, with 20.5% (inactive); and `OC[C@H]1O[C@@H]2O[C@H]3[C@H](O)[C@@H](O)[C@@H](O[C@H]4[C@H](O)[C@@H](O)[C@@H](O[C@H]5[C@H](O)[C@@H](O)[C@@H](O[C@H]6[C@H](O)[C@@H](O)[C@@H](O[C@H]7[C@H](O)[C@@H](O)[C@@H](O[C@H]1[C@H](O)[C@H]2O)O[C@@H]7CO)O[C@@H]6CO)O[C@@H]5CO)O[C@@H]4CO)O[C@@H]3CO`, with -4.5% (inactive); and `CC(C)C1=CC2=CC[C@@H]3[C@](C)(CCC[C@@]3(C)C(=O)O)[C@H]2CC1`, with -1.23% (inactive).
As for `COc1ccc(/C=C/C(=O)OCCC(C)C)cc1`, the figure is 3.47% (inactive).
`CNC(=O)[C@H](Cc1c[nH]c2ccccc12)NC(=O)[C@@H](CC(=O)NO)CC(C)C`: the “activity change, negative = inhibition” value was -6.96% (inactive).
Then `CCCCO`, with 12.4% (inactive).
Then `C=CC[N+]1([C@H]2C[C@H]3[C@@H]4CC[C@H]5C[C@H](O)[C@@H](N6CCOCC6)C[C@]5(C)[C@H]4CC[C@]3(C)[C@H]2OC(C)=O)CCCC1`, with 4.04% (inactive); and `CC(C)=CCC/C(C)=C/C=C/C(C)=C/C=C/C(C)=C/C=C/C=C(C)/C=C/C=C(C)/C=C/C=C(\C)CCC=C(C)C`, with -1.38% (inactive); and `CC(C)(Oc1ccc(C2CCCc3ccccc32)cc1)C(=O)O` (stereo unspecified), with 0% (inactive).
As for `O=C1N=C2SCCN2C(=O)C1Cc1ccc(Cl)cc1` (stereo unspecified), the figure is 3.16% (inactive); as for `O=C(O)CCC/C=C\C[C@@H]1[C@@H](/C=C/[C@@H](O)COc2cccc(Cl)c2)[C@H](O)C[C@@H]1O`, -18% (inactive).
`Nc1nccs1`: the “activity change, negative = inhibition” value was -3.99% (inactive).
As for `O=C1c2ccccc2C(=O)c2c1ccc(O)c2O`, the figure is -18.6% (inactive); as for `CO[C@H]1C[C@@H]2CC[C@@H](C)[C@@](O)(O2)C(=O)C(=O)N2CCCC[C@H]2C(=O)O[C@H]([C@H](C)C[C@@H]2CC[C@@H](OC(=O)C(C)(CO)CO)[C@H](OC)C2)CC(=O)[C@H](C)/C=C(\C)[C@@H](O)[C@@H](OC)C(=O)[C@H](C)C[C@H](C)/C=C/C=C/C=C/1C`, -15.4% (inactive).
